# ± gives the standard deviation. Over roughly 8,200 sequences, “pre-steady-state target cleavage rate” has its median near 0.024; the highest 2% begin near 1.3. Shown is part of a subset that was picked to be rich in the highest values.
# Tested on: MIWI (PIWIL1) piRISC loaded with L1MC piRNA (30 nt)
# Test: pre-steady-state target cleavage rate (min^-1); MIWI and MILI are mouse PIWI proteins and EfPiwi is from a freshwater sponge; tags in brackets are library labels; higher = faster piRNA-guided slicing of the target
# Settings: guide: L1MC piRNA 5'p-UAACUAAAUACUAUGCAAGCUGUAGGUCCU
# Method: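 Cleave-'n-Seq: a library of target RNAs (target site embedded in constant flanks, ACAGCATTCCGCGTTAGTGATATCCG... 5' flank; DNA-blocked outside the site) at 0.1 nM was incubated with 1 nM active mouse MILI or MIWI piRISC (synthetic 5'-monophosphorylated piRNA guide) with or without 500 nM mouse GTSF1 at 33 °C for 1 min to 16 h. Uncleaved targets were sequenced and normalised to non-target controls, and the pooled three trials were fitted to a burst-and-steady-state model to give the pre-steady-state cleavage rate (min^-1; k3 is constrained to at most 1e-4). Sequence is the target site only; target names encode pairing extent (gX:gY) and contiguous / 1-mismatch / 2-mismatch / bulge geometry. Fits with R² ≤ 0 are excluded.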
# [1] = auxiliary factor: 500 nM mouse GTSF1
# [2] = auxiliary factor: none (no GTSF1)
Sequence,pre-steady-state target cleavage rate [1],pre-steady-state target cleavage rate [2]
UCCUGGAUGUCCUUGCAUAGUAUUGAGUUA,0.142 ± 0.031,0.00653 ± 0.0024
UGGACCUAGUCCUUGCAUAGUAUUUACAAA,0.0221 ± 0.0084,–
UCGACCUACAGCUUGCAUAGUAUUUAGUUU [g2:g28:cont:t1U],1.75 ± 0.067,0.158 ± 0.033
UCCACCUAGUCCUUGCAUAGUAUUUAGUAA,0.142 ± 0.021,0.00921 ± 0.0015
UGGACCUACUGCUUGCAUUGUAUUUAGUUA,0.868 ± 0.041,0.0358 ± 0.009
CGGACCUACAGCUUGCAUAGUAUUUAGUUA,0.743 ± 0.028,0.06 ± 0.0088
AGGACCUACAGCUUGCAUAGUAUAUAGUUA,0.884 ± 0.066,0.0667 ± 0.017
AGGUCGUACAGCUUGCAUAGUAUUUAGUUA,1.44 ± 0.065,0.0817 ± 0.012
UCCAUCCUACAGCUUGCAUAGUAUUUAGUUA,0.558 ± 0.029,0.0561 ± 0.0096
UCGACCUACAGCAUGCAUAGUAUUUAGUAA,0.99 ± 0.072,0.0189 ± 0.0064
UGGACCGACAGCUUGCAUAGUAUUUAGUUA,1.45 ± 0.076,0.0713 ± 0.013
AGGACCUACAGCUUGCAUAGUAUUUAGUUC [g2:g30:cont:t1C],0.664 ± 0.055,0.0568 ± 0.01
UCCUGGAACAGCUUGGAUAGUAAUUAGUUA,0.565 ± 0.055,0.0197 ± 0.0059
UCCUCCUACAGCGUGCAUAGUAUUUAGUUA,1.4 ± 0.042,0.0379 ± 0.0072
AGGACCUACAGCUUGGAUAGUAUUUAGAUA,0.527 ± 0.057,0.0218 ± 0.0053
UCGACGUACAGCUUCCAUAGUAUUUAGUUA,0.0527 ± 0.011,0.00418 ± 0.0013
UCCACCUACAGCUUUGCAUAGUAUUUAGUUA,0.885 ± 0.054,0.0278 ± 0.0062
ACCUCCUACAGCUUGCAUAGUAUUUAGUAA,0.85 ± 0.046,0.0351 ± 0.0072
UCCUGGAUGUGCUUGGAUAGUAUUAAGUUA,0.0897 ± 0.022,0.00634 ± 0.0041
AGGACCUAGAGCUUGCAAAGUAUUUAGUUA,1.17 ± 0.054,0.0284 ± 0.0069
UGGACCAACAGCAUGCAUAGUAUUUAGUUA,1.24 ± 0.046,0.0449 ± 0.01

Sequence,pre-steady-state target cleavage rate [1],pre-steady-state target cleavage rate [2]
UCCUGGUACAGCUUGCAUAGUAUUUAGUUA [g2:g24:cont:t1A],0.82 ± 0.041,0.0692 ± 0.013
UCCUGGAACAGCUUGUAUAGUAUUUAGUUA,1.37 ± 0.056,0.0564 ± 0.012
AGGACCUACAGCUUGUAUAGUAUUUAGUUA,1.6 ± 0.061,0.0803 ± 0.015
UCCUGGAUGUGCAUUGCAUAGUAUUUAGUUA,0.223 ± 0.023,0.0111 ± 0.0032
UGGACCUACACGAUGCAUAGUAUUUAGAAA,0.122 ± 0.016,–
UCGACCUACAGCUUGCAUAGUAUUUAGUUA [g2:g28:cont:t1A],1.56 ± 0.056,0.0936 ± 0.017
UCCUGCUACAGCUUGCUUAGUAUUUUCAAA,0.11 ± 0.028,–
UCCUCCUACAGCUUGCUAAGUAUUUAGUAA,0.066 ± 0.012,–
UGGACCUACACGCUUGCAUAGUAUUUAGUUA,1.06 ± 0.06,0.0641 ± 0.013
UCCUGGAUGUCGAACGUAUGUAUUUUAGUUA,< 0.0001,–
UCCUGCUACUGCUUGGAUAGUAUUUAGUUA,0.969 ± 0.077,0.0353 ± 0.0055
UCCUGGAAGUCCUUGCAUAGUAUUUAGUUA,0.175 ± 0.02,0.0104 ± 0.0031
UCCUGCUACAGCUUGCAUAGUAUUUUGUAA,0.274 ± 0.043,0.009 ± 0.0031
UCCUCCUACACCUUGCAAAGUAUUUAGUUA,0.831 ± 0.043,0.0328 ± 0.0065
AGCUCCUACAGCUUGCAUAGUAUUUAGUAA,1.01 ± 0.069,0.0506 ± 0.011
UCGUCCUACAGCUUGCAUAGUAAUUAGUUA,0.874 ± 0.027,0.0282 ± 0.006
UCCUGGAUGUCCAUGCAUAGUAUUUUGUUA,0.00484 ± 0.0039,–
UCCUGGAACAGCUUGCAUAGUAUCUAGUUA,0.508 ± 0.045,0.0563 ± 0.011
AGGACCUACGGCUUGCAUAGUAUUUAGUUA,1.27 ± 0.077,0.0872 ± 0.017
UGGACCUACAGCUUGCAUAGUAUUUAGUUC [g2:g29:cont:t1C],1.14 ± 0.068,0.0625 ± 0.012
AGGACCUACAGCUUACAUAGUAUUUAGUUA,1.28 ± 0.064,0.0655 ± 0.011

Sequence,pre-steady-state target cleavage rate [1],pre-steady-state target cleavage rate [2]
AGGACCUACAGCUUGCAUAGUAGUUUAGUUA,0.47 ± 0.036,0.0209 ± 0.006
UCCACCUACAGCUUGCAUAGAAUUUAGAUA,0.247 ± 0.037,0.00935 ± 0.0029
UCCUGGAUCAGCUUGCAUAGUAUUUAGUA,0.838 ± 0.043,0.0119 ± 0.0038
UCCACCUACGGCUUGCAUAGUAUUUAGUUA,0.921 ± 0.074,0.0494 ± 0.01
UCGACCUACAGCUUGCAUAUUAUUUAGUUA,1.5 ± 0.072,0.0515 ± 0.013
UGGUCCAACAGCUUGCAUAGUAUUUAGUUA,0.852 ± 0.034,0.0715 ± 0.01
UCCUGGUUCAGCUUGCAUAGUAUUUAGUAA,0.528 ± 0.055,0.0354 ± 0.008
UCCACCUACAGCUUGCAUAGUAUUUACUUA,0.378 ± 0.044,0.0369 ± 0.0085
UCCACCAACAGCAUGCAUAGUAUUUAGUUA,0.943 ± 0.032,0.0211 ± 0.0046
UCCUCGUACAGCUUGCUUAGUAUUUAGUUA,1.51 ± 0.069,0.0419 ± 0.0089
UCGACCUACCGCUUGCAUAGUAUUUAGUUA,1.64 ± 0.069,0.0745 ± 0.015
UCGACCUACAUCUUGCAUAGUAUUUAGUUA,1.61 ± 0.043,0.077 ± 0.014
UGCACGUACAGCUUGCAUAGUAUUUAGUUA,1.26 ± 0.045,0.0736 ± 0.01
UGGACCUACACCUUGCAUAGUAUUUUCAAA,0.327 ± 0.05,0.00389 ± 0.0023
UCGACCUACAGCUUGCUUAGUAUUUUCAAA,0.329 ± 0.048,–
UCGACCUACAGCUUGCUUAGUAUUUAGUUA,1.66 ± 0.074,0.0474 ± 0.01
UGGAGGUACAGCUUGCAUAGUAUUUAGUAA,0.794 ± 0.065,0.0463 ± 0.0071
UCCAGGUACAGCUUGCAUAGUAUUUAGUUA,1.09 ± 0.04,0.0764 ± 0.011
UGGACCGUACAGCUUGCAUAGUAUUUAGUUA,1.24 ± 0.06,0.064 ± 0.0096

# — the supplement of paper PMC10338343
